Results on 38 compounds are retold here after PubChem BioAssay (NCI).

This is part of a sample that, as a whole, favours compounds with a hit. Of some 79,000 tested, about 15% had one in any assay. Unmarked numbers belong to inactive results. Calls of active or inactive are those of the source. No stated cut-off is given here; in the data, active means growth inhibition above about 70%; inactive means the rest.

Assay [1] can be described thus: NCI Yeast Anticancer Drug Screen. Data for the rad50 strain (AID 155).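 Further: 0% = growth of vehicle-only cultures of the same strain.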 Conditions: S. cerevisiae rad50 strain growth inhibition; at 50.0 µM; stronger effect = higher value. In outline: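 Vehicle-treated cultures provide the reference for the growth inhibition reported for compound-exposed, repair-deficient yeast.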
Assay [2] can be described thus: NCI Yeast Anticancer Drug Screen. Data for the mec2-1 strain (AID 157). Conditions: S. cerevisiae mec2-1 strain, at 50.0 µM, stronger effect = higher value. In outline:
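Compounds were applied to mec2-1 yeast cells. Their growth was then compared with that of vehicle-treated cultures to give growth inhibition.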

Assay [3] is described as follows: NCI Yeast Anticancer Drug Screen. Data for the sgs1 mgt1 strain (AID 161).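 Further: 0% = growth of cultures given vehicle only.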 Conditions: S. cerevisiae sgs1 mgt1 strain, at 50.0 µM, stronger effect = higher value. In outline:
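Yeast cells carrying a defined DNA-repair defect were exposed to test compounds. Growth inhibition was measured relative to vehicle-treated controls.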

A short description of assay [4]: NCI Yeast Anticancer Drug Screen. Data for the cln2 rad14 strain (AID 165).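 Further: 0% = growth equal to vehicle treated cultures.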 Conditions: S. cerevisiae cln2 rad14 strain, at 50.0 µM, stronger effect = higher value. In outline: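 Strain: cln2 rad14 yeast, altered in cell cycle control and DNA damage repair. Read-out: growth inhibition vs vehicle.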
Assay [5] in a line: NCI Yeast Anticancer Drug Screen. Data for the bub3 strain (AID 167). Conditions: S. cerevisiae bub3 mutant strain, at 50.0 µM, stronger effect = higher value. In outline: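 Mutant yeast screening strain plus compound; vehicle-treated cultures serve as the 0% inhibition reference.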
A short description of assay [6]: NCI Yeast Anticancer Drug Screen. Data for the mlh1 rad18 strain (AID 175). Conditions: S. cerevisiae mlh1 rad18 strain growth inhibition; at 50.0 µM; stronger effect = higher value. In outline:
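A repair-deficient yeast strain is exposed to test compound, and growth is scored relative to vehicle-treated controls.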

For `CC1(C)C2CC3OC3(C)C1C2` (stereo not drawn), the growth inhibition in assay [1] was 21.3%; in assay [2] it was -7%; in assay [3], 12.4%; in assay [4], -55.9%; in assay [5], -19.9%; in assay [6], -10.8%.

Regarding `CC1ON2CCCC2[C@H]1C(=O)N1C2CC3CCC2(CS1(=O)=O)C3(C)C` (stereo partly drawn), the growth inhibition was -4.35% in assay [1]; 2.9% in assay [2]; -28.6% in assay [3]; -0.35% in assay [4]; 19.4% in assay [5]; -36.7% in assay [6].

With `C/C(=C/C(C)O)c1ccccc1` (stereo not drawn), the growth inhibition in assay [1] is -13.6%; in assay [2], -3.85%; in assay [3] it was -15.2%; in assay [4], 4.9%; in assay [5], -6.1%; in assay [6], -6.9%.

Take `COC(=O)CC(=O)c1cccc([N+](=O)[O-])c1`: the growth inhibition in assay [1] was 8.95%; in assay [2] it was -22.1%; in assay [3], -3.15%; in assay [4] it was 16.5%; in assay [5], -26.8%; in assay [6] it was 0.15%.

For `CC(=O)OC[C@@H](COC(=O)/C=C/c1ccc(O)cc1)OC1OC(CO)C(O)C(O)C1O` (stereo partly drawn), the growth inhibition is -1.45% in assay [1]; -37.2% in assay [2]; -21.8% in assay [3]; 1.7% in assay [4]; -17.1% in assay [5]; -1.8% in assay [6].

Take `CCc1ccc2ccccc2c1N`: the growth inhibition is 20.6% in assay [1]; 8.05% in assay [2]; 6.1% in assay [3]; -1.65% in assay [4]; -0.3% in assay [5]; 15.1% in assay [6].

On to `O=[N+]([O-])c1ccc(F)cc1C(F)(F)F`, for which the growth inhibition in assay [1] is 19.1%; in assay [2], -17.4%; in assay [3], 32.4%; in assay [4], -10.2%; in assay [5], 0.2%; in assay [6], 43.5%.

For `CN(NC1=NCCO1)c1ccc2ccccc2c1`, the growth inhibition was -46.3% in assay [1]; -22.4% in assay [2]; -15.8% in assay [3]; -23.5% in assay [4]; -21.4% in assay [5]; -46.1% in assay [6].

For `O=S(=O)(Cc1ccccc1)/C(=C\c1ccccc1)c1ccccc1`, the growth inhibition in assay [1] was -6.65%; in assay [2], 11.4%; in assay [3], 2.4%; in assay [4] it was 0.1%; in assay [5] it was 6.6%; in assay [6], 5.5%.

Turning to `CCOC(=O)/C(C)=C1\N=C(c2ccccc2)OC(=NC2CCCCC2)N1C1CCCCC1`, the growth inhibition in assay [1] is 9.95%; in assay [2], -4.8%; in assay [3], 0.3%; in assay [4] it was 17.9%; in assay [5] it was -4.55%; in assay [6] it was 8.1%.

As to `CCOC=C(C(=O)OCC)C(=O)OCC`, the growth inhibition in assay [1] was 22.1%; in assay [2], -7.45%; in assay [3] it was -6.5%; in assay [4] it was -1%; in assay [5], -10.6%; in assay [6] it was 15.6%.

For the compound `Cc1ccc(C(=Nc2ccccc2)N=S(c2ccccc2)c2ccccc2)cc1`, the growth inhibition in assay [1] was -2.2%; in assay [2], 5.6%; in assay [3] it was -19%; in assay [4], -16.1%; in assay [5], 2.55%; in assay [6] it was -30.6%.

Consider `Cc1ccc(S(=O)(=O)N(N)CCC#N)cc1`, for which the growth inhibition in assay [1] is 7.3%; in assay [2] it was 4.55%; in assay [3], 14.8%; in assay [4] it was -24.1%; in assay [5], -10.1%; in assay [6] it was 14.6%.

Consider `CCOC(=O)/C(C#N)=C(O)\C(=C\c1ccc(Cl)cc1)NC(=O)c1ccc(NC(C)=O)cc1`, for which the growth inhibition in assay [1] was 8.9%; in assay [2], -0.3%; in assay [3], -17.4%; in assay [4], 9.2%; in assay [5], -8.1%; in assay [6], 5.65%.

Take `Nc1nc(Cl)cc(Nc2cc(Cl)cc(Cl)c2)n1`: the growth inhibition in assay [1] is 83.2% (active); in assay [2], 53.6%; in assay [3], 79.7% (active); in assay [4] it was 63.7%; in assay [5], 59.6%; in assay [6] it was 82.3% (active).

Regarding `C=C(c1ccccc1)C1(O)CCCCC1N(C)C` (stereo not drawn), the growth inhibition was -24.4% in assay [1]; -13.8% in assay [2]; 0.7% in assay [3]; -12.3% in assay [4]; 10.9% in assay [5]; 12.4% in assay [6].

For the compound `CC(C)Cc1cnc(CC(C)C)c(=O)[nH]1`, the growth inhibition is -13.6% in assay [1]; -44.6% in assay [2]; -28.1% in assay [3]; 10.8% in assay [4]; -40.2% in assay [5]; -25.9% in assay [6].

As for `O=c1[nH]c2cc(Cl)ccc2nc1/C=C(\O)c1ccccc1`, the growth inhibition was 1.35% in assay [1]; -18.9% in assay [2]; -5.9% in assay [3]; 4.55% in assay [4]; -19.1% in assay [5]; 20.1% in assay [6].

Consider `COC(=O)/C(=N/Nc1cccc(Cl)c1)C(C(=O)C(=O)Nc1cccc(Cl)c1C)c1nc2ccccc2nc1C` (stereo not drawn), for which the growth inhibition in assay [1] was 44.8%; in assay [2], 17.9%; in assay [3], 42%; in assay [4], 39.3%; in assay [5], 11.8%; in assay [6], 14.3%.

Regarding `CC1C2CCC3(CCC4C5(C)CCCC4(CN(CCO)C5)C3C2)C1O` (stereo not drawn), the growth inhibition is 2.1% in assay [1]; -24.4% in assay [2]; 5.3% in assay [3]; 13.8% in assay [4]; -2.4% in assay [5]; -8.4% in assay [6].

In the case of `CCOC(=O)/C=C/c1ccc(OCC)cc1`, the growth inhibition in assay [1] was -2.4%; in assay [2], 2.55%; in assay [3], -7.15%; in assay [4], -17.2%; in assay [5], -1.35%; in assay [6] it was -21%.

In the case of `CC(=O)OCC1OC(Nc2[nH]c(=O)[nH]c(=O)c2N=O)C(OC(C)=O)C(OC(C)=O)C1OC(C)=O` (stereo not drawn), the growth inhibition in assay [1] is 5.75%; in assay [2], 3.75%; in assay [3], 0.95%; in assay [4] it was -1.5%; in assay [5], -1.7%; in assay [6], -10.3%.

For `CC(C)/C=N/N(CCOC(=O)Nc1cccc2ccccc12)C(=O)Nc1cccc2ccccc12`, the growth inhibition in assay [1] was -4.95%; in assay [2], -15.1%; in assay [3] it was 1.75%; in assay [4] it was -19.8%; in assay [5], -8.15%; in assay [6], 14.8%.

For `CCOC(=O)c1c(N)[nH]c(SSc2[nH]c(N)c(C(=O)OCC)c2C(=O)OCC)c1C(=O)OCC`, the growth inhibition in assay [1] is 25.6%; in assay [2], 3.85%; in assay [3] it was 30.3%; in assay [4], 13.7%; in assay [5] it was 17.8%; in assay [6], 20.3%.

Take `CC(C)NC(=O)NCCc1c[nH]c2ccccc12`: the growth inhibition in assay [1] is -49.9%; in assay [2], -11.8%; in assay [3], 1.85%; in assay [4], 6.95%; in assay [5], 16.2%; in assay [6], -13.2%.

`O=C(Nc1ccc2ccccc2c1)OC1CCS(=O)(=O)C1` (stereo not drawn): the growth inhibition in assay [1] is -0.75%; in assay [2] it was -3.9%; in assay [3] it was 6.1%; in assay [4] it was 20.4%; in assay [5], -1.8%; in assay [6], -8.25%.

For `CC(C)C(C(=O)O)N(C)C(=O)c1cnc2ccccc2n1` (stereo not drawn), the growth inhibition in assay [1] was 9.1%; in assay [2], -1.2%; in assay [3] it was -0.6%; in assay [4] it was 22.9%; in assay [5] it was 17.6%; in assay [6], -6.2%.

Turning to `Cc1cc(=O)[nH]c(NN2C(Cl)C(=O)C2c2ccc(Cl)cc2)n1` (stereo not drawn), the growth inhibition was 10.6% in assay [1]; 7.45% in assay [2]; 4.2% in assay [3]; -7.9% in assay [4]; 8% in assay [5]; -18.4% in assay [6].

For the compound `O=S(=O)(Cl)c1cccc2c(S(=O)(=O)Cl)cccc12`, the growth inhibition in assay [1] was 7%; in assay [2], 2.15%; in assay [3] it was 15.4%; in assay [4] it was -40.5%; in assay [5], -10.4%; in assay [6], 16.2%.

Regarding `O=c1cc(-c2ccccc2)c2ccccc2[nH]1`, the growth inhibition was 2.15% in assay [1]; -6.8% in assay [2]; -12.5% in assay [3]; 15.9% in assay [4]; -27.1% in assay [5]; -1% in assay [6].

For `O=C(C[n+]1ccc2ccccc2c1)c1ccc(Br)cc1`, the growth inhibition in assay [1] was -17.1%; in assay [2] it was 12.3%; in assay [3], 1.8%; in assay [4] it was -0.65%; in assay [5] it was -11.9%; in assay [6], 28.9%.

Regarding `O=C(Sc1c(-c2ccccc2)c(=O)n(-c2ccccc2)c(=S)n1-c1ccccc1)c1ccc(Cl)cc1`, the growth inhibition was 2.75% in assay [1]; 3.9% in assay [2]; 16.1% in assay [3]; -4.35% in assay [4]; 5.4% in assay [5]; 12.8% in assay [6].

`Cc1cccc(NC(=O)/C=C/c2ccccc2)n1`: the growth inhibition is 6.15% in assay [1]; -26.5% in assay [2]; -4.3% in assay [3]; -81.3% in assay [4]; 9.15% in assay [5]; -22.4% in assay [6].

For the compound `COC1OC(COC(c2ccccc2)(c2ccccc2)c2ccccc2)C2OC12` (stereo not drawn), the growth inhibition in assay [1] is 44.1%; in assay [2] it was 5.15%; in assay [3], 22.6%; in assay [4], 11%; in assay [5] it was 1.3%; in assay [6], 19.7%.

Turning to `CCOC(=O)\C(C#N)=C/C=C(C)/C(C)=C/Nc1ccc([N+](=O)[O-])cc1[N+](=O)[O-]`, the growth inhibition in assay [1] is 10.9%; in assay [2], 7.85%; in assay [3], -18.4%; in assay [4], -5.2%; in assay [5] it was 0.8%; in assay [6], 22.6%.

Turning to `Clc1ccc(OCCSCCCCCCCCCCSCCOc2ccc(Cl)cc2)cc1`, the growth inhibition in assay [1] is -2%; in assay [2] it was -3.4%; in assay [3], 13.9%; in assay [4], -24%; in assay [5], -8.7%; in assay [6], -21.1%.

Consider `C#CC[N+](CC)(CC)CC`, for which the growth inhibition in assay [1] is 2.6%; in assay [2], -11.9%; in assay [3], -11.3%; in assay [4], -84%; in assay [5], -3.3%; in assay [6], -13.2%.

Take `CCCCCCC1C=CC(CCCCCCCC(=O)O)C(/C=C/CCCCCCCC(=O)O)C1CCCCCC` (stereo not drawn): the growth inhibition in assay [1] is -10.7%; in assay [2] it was -10.8%; in assay [3] it was -10.3%; in assay [4], 21%; in assay [5], -25%; in assay [6] it was 6.85%.
